Assay results published in PubChem BioAssay (NCATS).
Records with an inconclusive call do not appear. A number with no mark means an inactive call. Active and inactive are the calls of the source. Calls follow the shape of the dose curve; as a rule, active = well fitted inhibition curve with a large enough effect; inconclusive = small, poorly fitted or top-dose-only effect; inactive = no such curve, though single readings can be large or run the other way.

These molecules were tested against Thioredoxin reductase 1, cytoplasmic (Rattus norvegicus) (UniProt O89049) (assay: qHTS Assay for Inhibitors of Mammalian Selenoprotein Thioredoxin Reductase 1 (TrxR1) (AID 488773; also: nearly all actives have a fitted effect of over 40% in size)). Settings: purified TrxR1 enzyme activity; Potency: inhibition; series mostly up to 57.1 µM; activity change, negative = inhibition: at the top concentration.
Sequence of Thioredoxin reductase 1, cytoplasmic (Rattus norvegicus) (O89049 whole entry, looked up): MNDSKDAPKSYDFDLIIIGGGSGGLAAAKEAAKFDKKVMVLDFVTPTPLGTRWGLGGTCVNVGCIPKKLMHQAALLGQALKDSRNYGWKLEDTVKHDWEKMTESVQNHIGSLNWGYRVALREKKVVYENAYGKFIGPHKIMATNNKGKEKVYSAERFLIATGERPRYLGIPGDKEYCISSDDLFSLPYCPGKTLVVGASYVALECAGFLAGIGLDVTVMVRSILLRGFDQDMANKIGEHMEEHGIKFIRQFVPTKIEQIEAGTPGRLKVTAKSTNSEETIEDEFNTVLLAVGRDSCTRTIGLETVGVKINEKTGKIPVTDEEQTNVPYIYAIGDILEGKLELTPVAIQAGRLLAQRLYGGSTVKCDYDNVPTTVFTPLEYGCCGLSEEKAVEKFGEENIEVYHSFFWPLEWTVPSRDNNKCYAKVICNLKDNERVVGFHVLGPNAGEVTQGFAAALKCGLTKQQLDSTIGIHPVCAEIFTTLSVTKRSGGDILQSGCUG
Source text: The selenoprotein thioredoxin reductase (TrxR; EC 1.8.1.9) is a FAD containing homodimeric pyridine nucleotide-disulfide oxidoreductase with many cellular roles. Together with NADPH and its prime substrate thioredoxin (Trx), the enzyme forms the core of the Trx system. The mammalian Trx system exerts a wide spectrum of functions including redox regulation, antioxidant defense, regulation of transcription factors as well as support of cell growth and replication. Many of these functions involve the reduction of Trx, which may subsequently reduce a number of different substrates including ribonucleotide reductase, peroxiredoxins or NFkB. Mammalian TrxR itself also has a broad substrate specificity, reducing both protein and non-protein substrates, including low molecular weight compounds such as dehydroascorbate, lipoic acid, ubiquinone, and juglone. In addition, several drugs in clinical use for anticancer treatment are indeed known to target TrxR1.
This BioAssay is a validation of an NADPH fluorescence-based, dual-purpose qHTS rTrxR1 assay designed to find potential inhibitors and substrates of rTrxR1. For this particular BioAssay, actives are potential inhibitors. See related BioAssay for substrate data deposition.
Assay protocol: 2 uL of reagents (buffer in column 4 as negative control and 90 nM rTrxR1 in columns 1-3 and 5-48) were dispensed into Greiner black solid-bottom 1,536-well assay plates, followed by 1 uL of NADPH (400 uM final concentration) to each well. The plates were centrifuged at 1000 rpm for 15 seconds and subsequently incubated for 5 min at room temperature (~22 deg C) to allow for rTrxR1 reduction. Compounds (23 nL) were then transferred via Kalypsys pin tool equipped with 1536-pin array (10 nL slotted pins, V&P Scientific, San Diego, CA). In addition, a duplicate 2-fold serial dilution of the control compounds auranofin, a known gold-based TrxR1 inhibitor, and juglone (5-hydroxy-1,4-naphthoquinone), a natural TrxR1 substrate, were pin-transferred to columns 2 and 3, respectively. After incubation for 15 min at room temperature (~22 deg C), 1 uL of selenite (400 uM final concentration) were dispensed to each well. The plate was immediately transferred to a ViewLux high-throughput CCD imager (PerkinElmer), wherein kinetic measurements of NADPH fluorescence (Ex 340 nm, Em 450 nm) were acquired (8 minute kinetic read, see Table 1). Read 1 was utilized to assess the capacity of a compound to serve as an rTrxR1 substrate, i.e. a decrease in NADPH fluorescence compared to the no-compound background is an indication of a substrate behavior for that particular compound. For inhibitory activity of a compound, delta values, computed as the difference in fluorescence intensity between the first and last reads of an 8-minute time kinetic window, were used. All reagents were diluted in an assay buffer consisting of 50 mM Tris-HCl, pH 7.5, 2 mM EDTA, and 0.01% Tween-20.
Throughout the screen, reagent bottle and all liquid lines were made light-tight to minimize reagent degradation. All screening operations were performed on a fully integrated robotic system (Kalypsys, San Diego, CA) containing one RX-130 and two RX-90 anthropomorphic robotic arms (Staubli, Duncan, SC). Library plates were screened starting from the lowest and proceeding to the highest concentration, and a 'double-pinning' step of the highest concentration was required to access higher concentrations of compounds. Vehicle-only plates, with DMSO being pin-transferred to the columns 5-48, were inserted uniformly at the beginning and the end of each library in order to monitor and record any shifts in the background, which can be affected by reagent dispensers or loss in enzyme activity over time. Screening data were corrected, normalized, and concentration-effect relationships were derived by using publicly-available curve fitting algorithms developed in-house (http://ncgc.nih.gov/pub/openhts).
% is scaled to controls: 0 for no effect and ±100 for the full control effect; potency is read from the fitted curve at half-maximal effect.

Structure (SMILES)	activity change, negative = inhibition [%]	Potency
Cn1cnc2c(NCc3ccccc3)nc(NCCO)nc21	1.1	–
NC(N)=NCCCCN=C(N)N	-4.65	–
O=C1NC(=O)/C(=C/c2ccc3c(c2)OC(F)(F)O3)S1	0.482	–
CCN(CC)CCNC(=O)c1ccc(NS(C)(=O)=O)cc1	-2.29	–
Brc1ccc([C@H]2CN3CCSC3=N2)cc1	3.71	–
Cc1nn(-c2ccccc2)c(C)c1/C=N/N1CCN(Cc2ccccc2)CC1	4.17	–
COc1ccccc1N1CCN(CCN2C(=O)CC3(CCCC3)CC2=O)CC1	-0.3	–
COC(=O)C1=CO[C@@H](O)[C@@H]2C(CO)=CC[C@H]12	-8.18	–
C[N+](C)(C)CCO	1.37	–
CN(C)c1cc2c(Nc3ccc4c(cnn4Cc4ccccc4)c3)ncnc2cn1	-0.445	–
CC(C)N(CCC(=O)c1ccc2ccccc2c1)Cc1ccccc1	–	7.52 µM (active)
N[C@@H](Cn1ccc(=O)c(O)c1)C(=O)O	-9.44	–
O=C1NC(c2cccc([N+](=O)[O-])c2)=CCN1c1ccccc1O	-5.92	–
O=[N+]([O-])c1ccc(-c2nc(-c3ccc(F)cc3)c(-c3ccncc3)[nH]2)cc1	-20.7	–
COc1cccc2c1[C@@H]1CN(CCCCn3c(=O)[nH]c4c(sc5ncc(-c6ccccc6)nc54)c3=O)C[C@@H]1CO2	1.36	–
Nc1ncnc2n[nH]c(Nc3ccc(F)cc3)c12	-5.72	–
